Experimental data: PubChem BioAssay
Active and inactive are the calls of the source.

How the values were obtained:
[1] = compound effects on lung adenocarcinoma cell viability – A549, calcein-AM fluorescence, 48 h, basal, profiling panel (AID 1162); conditions: higher = more signal
[2] = compound effects on differentiated 3T3-L1 adipocyte viability – cell-based, 3T3-L1 adipocytes, calcein-AM fluorescence, 48 h, basal, profiling panel (AID 1163); conditions: 3T3-L1 adipocytes viability, higher = more signal
[3] = compound effects on hepatocellular carcinoma cell viability – HepG2, calcein-AM fluorescence, 48 h, basal, profiling panel (AID 1164); conditions: higher = more signal
[4] = compound effects on multiple myeloma cell viability – MM1S, calcein-AM fluorescence, 48 h, basal, profiling panel (AID 1165); conditions: higher = more signal
[5] = calcein-AM signal in unstimulated myeloma cells – cell-based, calcein-AM fluorescence, 48 h, PK04 Diversity Set, profiling panel (AID 1166); conditions: RPMI8226 myeloma viability, higher = more signal;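 further: cells grown under basal conditions without added stimulus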
[6] = JC-1 mitochondrial signal, unstimulated HepG2 cells – cell-based, JC-1 fluorescence, 24 h, 100 nL compound, profiling panel (AID 1167); conditions: HepG2 mitochondrial potential, higher = more signal
[7] = JC-1 mitochondrial signal, unstimulated adipocytes – cell-based, JC-1 fluorescence, 3T3-L1 adipocytes, 24 h, 100 nL compound, profiling panel (AID 1168); conditions: JC-1 mitochondrial fluorescence, higher = more signal, called active from +8 up or from −8 down
[8] = JC-1 mitochondrial signal, unstimulated myeloma cells – cell-based, JC-1 fluorescence, RPMI8226, 24 h, 100 nL compound, profiling panel (AID 1169); conditions: JC-1 mitochondrial potential fluorescence, higher = more signal
[9] = JC-1 mitochondrial signal, unstimulated MM1S myeloma – cell-based, JC-1 fluorescence, 24 h, 100 nL compound, profiling panel (AID 1170); conditions: MM1S mitochondrial potential, higher = more signal
[10] = resazurin metabolic signal in A549 cells – cell-based, resazurin fluorescence, 24 h, PK04 Diversity Set, profiling panel (AID 1171); conditions: A549 viability, higher = more signal, called active from +8 up or from −8 down
Further: test concentration not given here.

SMILES	z-score [1]	z-score [2]	z-score [3]	z-score [4]	z-score [5]	z-score [6]	z-score [7]	z-score [8]	z-score [9]	z-score [10]
CCc1cccc(NC(=O)O[C@H]2[C@H](OC(=O)Nc3ccc4c(c3)OCO4)[C@@H](OC(=O)Nc3ccc4c(c3)OCO4)[C@@H](OC)O[C@@H]2CO)c1	-1.1	0.29	-1.66	-1.33	-0.976	0.0535	0.892 (inactive)	-0.806	-0.503	0.735 (inactive)
CO[C@@H]1COC(=O)CC=C[C@@H](C)[C@@H]2C=C[C@@H](O)[C@@H](COC(=O)CC=C[C@H]1C)O2	0.852	0.572	1.4	0.349	1.01	1.33	0.95 (inactive)	-1.01	1.48	-0.299 (inactive)
O=C1O[C@@H](c2ccccc2)[C@@H](c2ccccc2)N2[C@@H](c3ccccc3OCCO)[C@]3(C(=O)Nc4ccc(C#CCCO)cc43)[C@@H](C(=O)O)[C@H]12	-0.622	1.78	-0.173	-1.43	-1.98	0.259	-0.881 (inactive)	-0.231	-0.641	-0.0647 (inactive)
C=CC[C@@H]1C=C[C@H](ON=Cc2ccc(C(=O)N3[C@H](c4ccc(C)cc4)[C@@H](C)CC[C@H]3C(=O)OC)cc2)[C@@H](CO)O1	0.319	-0.361	-0.431	-0.581	-1.4	-1.67	-0.0052 (inactive)	0.634	-0.434	-0.299 (inactive)
COc1ccc(O[C@H]2C=C[C@@H](c3ccccc3)O[C@@H]2COC(=O)CCC(C)=NOC[C@@H](C)[C@H](OCc2ccccc2)C(C)C)cc1	-0.0801	0.13	-0.442	-0.0358	-1.02	0.577	-1.61 (inactive)	0.815	-0.146	1 (inactive)
CO[C@@H]1COC(=O)CC=C[C@@H](C)[C@@H]2C=C[C@H](O)[C@@H](COC(=O)CCC[C@H]1C)O2	0.438	-0.717	-0.101	-0.567	0.403	-0.016	-0.546 (inactive)	-0.347	-1.23	-0.165 (inactive)
C[C@@H]1CC[C@H]2C(=O)O[C@H](COc3ccc(C(C)(C)C)cc3)CN2[C@H]1c1ccc(Br)cc1	1.29	0.0543	0.0624	-0.232	-0.0964	-1.12	-0.204 (inactive)	-0.132	0.621	1.19 (inactive)
CO[C@@H]1COC(=O)[C@H](C)NC(=O)[C@@H](C)COC(=O)CCC[C@H]1C	-0.0857	-0.459	-0.735	-0.3	-1.38	-0.85	-0.788 (inactive)	0.706	-0.626	-0.0213 (inactive)
CC(C)c1ccc(NN2C(C(O)c3ccc4c(c3)OCO4)C=CC3C(=O)N(c4ccccc4)C(=O)C32)cc1 (stereo not given)	-0.842	-0.293	0.367	-0.911	-0.369	-1.53	-0.462 (inactive)	0.337	0.186	-0.616 (inactive)
CC1CC/C=C\[C@H]2OC34C=CCN(Cn5nnc6ccccc65)C(=O)[C@H]3N(CCO)C(=O)[C@@H]4C2C(=O)O1 (stereo not given in full)	-0.338	1.11	-0.447	0.0362	0.134	-0.153	-0.798 (inactive)	0.691	0.206	0.676 (inactive)
COC(=O)[C@@]1(Cc2ccc(F)cc2)[C@H]2c3cc(C(=O)N(C)C)n(Cc4ccc(OC)c(OC)c4)c3C[C@H]2CN1C(=O)c1ccccc1	-0.74	0.272	-1.36	-1.13	-2.04	0.594	-0.512 (inactive)	0.0709	-0.7	-0.507 (inactive)
N#Cc1ccc(NN2C(C(O)c3cccc4ccccc34)C=CC3C(=O)N(c4ccccc4)C(=O)C32)cc1 (stereo not given)	-0.762	-0.506	1.52	0.0966	0.224	-0.452	0.226 (inactive)	-0.312	-0.0109	0.325 (inactive)
COCCNC(=O)OCC1CCCC2(CC(OC(=O)NCCc3ccc(F)cc3)CC(CCC(=O)N[C@@H](C)C(=O)OC)O2)O1 (stereo not given in full)	1.26	-0.144	0.0479	-0.491	0.253	-0.198	0.836 (inactive)	-0.156	-1	1.06 (inactive)
[N-]=[N+]=Nc1ccccc1C[C@@]1(C(N)=O)N=C(c2ccc(OCCCO)cc2)O[C@@H]1c1ccccc1	-0.391	1.73	-0.515	-2.86	-2.94	0.57	-0.433 (inactive)	-0.778	-0.988	-0.732 (inactive)
O=C1C[C@]2(c3ccc([N+](=O)[O-])cc3)C(=O)N(CCN3CCOCC3)c3cc(CO)ccc3[C@H]2N1CC12CC3CC(CC(C3)C1)C2	-0.677	0.15	-0.227	-0.208	-1.96	-0.141	0.0692 (inactive)	-0.043	0.0356	0.723 (inactive)
COC(=O)[C@@H]1N=C(c2ccc(OCCCO)cc2)O[C@@H]1c1ccccc1N=[N+]=[N-]	0.377	0.557	0.134	-1.58	-1.56	-0.682	0.761 (inactive)	-0.287	-0.218	0.4 (inactive)
